POLB inh: qHTS Assay for Inhibitors of DNA Polymerase Beta. Pol beta primer extension/strand displacement, fluorescence kinetic. P06746. Potency, µM (highest dose often 114 µM), most hits filed as inhibitors. 1.3% of 340,000 active
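Homogeneous kinetic assay of primer extension and strand displacement by 10 nM Pol beta, preincubated 15 min at room temperature with compound before 50 nM substrate (final) was added. Read at 0 and 10 min; four-parameter Hill fit.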
Pol eta inh-1: qHTS for Inhibitors of Polymerase Eta. AID 588591, 2011. recombinant Pol eta, fluorescent DNA replication assay. Potency, µM (titrated, usually from 114 µM), hits mostly inhibitors. 1.2% of 390,000 active. DNA polymerase eta (Homo sapiens), Q9Y253
Target sequence (Q9Y253 whole entry, looked up): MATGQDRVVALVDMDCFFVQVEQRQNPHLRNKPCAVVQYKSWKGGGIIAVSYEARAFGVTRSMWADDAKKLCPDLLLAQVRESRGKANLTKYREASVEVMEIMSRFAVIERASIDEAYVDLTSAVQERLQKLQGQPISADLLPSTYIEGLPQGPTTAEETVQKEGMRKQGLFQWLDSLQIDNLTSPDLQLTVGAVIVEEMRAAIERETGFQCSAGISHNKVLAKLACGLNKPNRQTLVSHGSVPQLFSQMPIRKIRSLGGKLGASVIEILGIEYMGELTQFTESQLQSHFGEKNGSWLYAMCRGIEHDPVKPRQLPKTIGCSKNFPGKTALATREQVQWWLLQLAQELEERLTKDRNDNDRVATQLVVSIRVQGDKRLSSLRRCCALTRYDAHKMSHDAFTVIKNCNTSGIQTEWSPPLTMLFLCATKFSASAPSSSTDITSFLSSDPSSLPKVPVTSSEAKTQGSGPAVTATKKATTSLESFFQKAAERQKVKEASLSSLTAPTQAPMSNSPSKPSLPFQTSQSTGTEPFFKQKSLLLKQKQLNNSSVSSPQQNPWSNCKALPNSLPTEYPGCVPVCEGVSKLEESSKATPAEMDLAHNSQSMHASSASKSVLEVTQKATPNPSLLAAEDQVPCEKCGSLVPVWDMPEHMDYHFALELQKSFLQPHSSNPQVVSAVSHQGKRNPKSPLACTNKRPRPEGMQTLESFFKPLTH
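Pol eta at 10 nM preincubated with compounds 15 min at room temperature; reaction started with fluorescent substrate (50 nM final) and read kinetically at 0 and 10 min.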
Pol iota inh: qHTS for Inhibitors of Polymerase Iota. DNA polymerase iota (Homo sapiens), Q9UNA4. Pol iota fluorescent replication assay, 10 min. Potency, µM (series often up to 115 µM), most hits filed as inhibitors. 1% of 390,000 active
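Pol iota at 10 nM preincubated 15 min with compounds at room temperature; reaction started with fluorescent substrate, 50 nM final. Fluorescence read kinetically at 0 and 10 min; buffer-only wells as negative control.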
PGK inhibitor: qHTS Assay to Find Inhibitors of Phosphoglycerate Kinase. Phosphoglycerate kinase, glycosomal (Trypanosoma brucei brucei), P07378. PGK/GAPDH coupled, Kinase-Glo luminescence, 60 min. Potency, µM (highest dose often 57.5 µM), actives largely listed as inhibitors. 0.043% of 380,000 active. AID 602233, 2012; note: nearly all actives have a fitted effect of over 60% in size
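Luminescent ATP detection (Kinase-Glo Plus) follows a 60-minute room-temperature incubation, with wells lacking PGK as controls. Buffer: 100 mM TEA (pH 7.6), 5 mM MgCl2, 0.01% Tween-20. Coupling enzyme GAPDH (100 nM final) supplies unstable 1,3-BPG in-well.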
FEN1 inh: qHTS Assay for the Inhibitors of Human Flap endonuclease 1 (FEN1); P39748; Recombinant FEN1 flap cleavage, fluorescence, 15 min; Potency, µM (top dose mostly 114 µM), actives largely listed as inhibitors; 0.35% of 390,000 active; note: nearly all actives have a fitted effect of over 65% in size
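Compounds are tested as a concentration series against 10 nM FEN1; after a 15 min room-temperature preincubation, 50 nM substrate starts cleavage, with plate reads at 0 and 15 min. Normalized responses are fitted by a Hill equation.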
Pol kappa inh-1: qHTS for Inhibitors of Polymerase Kappa. DNA polymerase kappa (Homo sapiens), Q9UBT6. AID 588579, 2011. purified Pol kappa, fluorescent DNA synthesis assay, 10 min. 0.53% of 400,000 active. Potency, µM (series often up to 107 µM), most hits filed as inhibitors
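Inhibition of 10 nM Pol kappa is measured by a fluorescent read-out at 0 and 10 min following addition of 50 nM substrate (final), with a 15-min room-temperature compound preincubation.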
TbPGK inh: qHTS for inhibitors of Phosphogylcerate Kinase: Hit Validation Screen; shares compounds with Pol kappa inh-1; TbPGK coupled GAPDH assay, Kinase-Glo luminescence; Potency, µM (top dose mostly 57.5 µM), hits mostly inhibitors; 79% of 500 active; AID 686980, 2013; note: nearly all actives have a fitted effect of over 65% in size
POLI cherry-pick: qHTS for Inhibitors of Polymerase Iota: Confirmatory Assay for Cherry-picked Compounds; 77% of 1,500 active; Potency, µM, usual class: inhibitors; shares compounds with Pol kappa inh-1; Pol iota primer extension, TAMRA/BHQ fluorescence
Pol kappa inh-2: qHTS for Inhibitors of Polymerase Kappa: Confirmatory Assay for Cherry-picked Compounds. shares compounds with Pol eta inh-1. purified Pol-kappa, fluorescent strand-displacement substrate. Potency, µM, hits mostly inhibitors. 76% of 920 active. AID 720501, 2013
Pol eta inh-2: qHTS for Inhibitors of Polymerase Eta: Confirmatory Assay for Cherry-picked Compounds; Pol eta primer extension, TAMRA/BHQ fluorescence, 10 min; Potency, µM, most hits filed as inhibitors; 64% of 2,600 active; AID 720502, 2013; shares compounds with Pol eta inh-1
Hits are given with their value; 0 = inactive; ? = inconclusive; - = no result given; ! = not confirmed by another sample; [ ] = remark or other dose. Most compounds without a hit are left out; they make up all but 2.4% or so of the library. Calls come from the whole dose curve; as a rule, active = well fitted curve in the direction sought with a large enough effect; inconclusive = small, poorly fitted or top-dose-only effect, or another doubt; inactive = no such curve, though single readings can be large; an effect the other way counts as inactive or inconclusive.

SMILES	POLB inh	Pol eta inh-1	Pol iota inh	PGK inhibitor	FEN1 inh	Pol kappa inh-1	POLI cherry-pick	Pol eta inh-2	others
O=C(/C=C/c1ccco1)c1cccnc1	0	14µM	?	0	0	?	67	30
O=P(c1ccccc1)(c1ccccc1)c1cc(S(=O)(=O)O)ccc1O	10µM	20µM	25µM	?	0	?	24	60	Pol kappa inh-2=42
Cc1cccc(NC(=O)Cn2c(=O)n(CCc3ccccc3)c(=O)c3sc4ccccc4c32)c1	0	0	0	0	0	0	-	-
COc1ccc(NC(=O)c2cc3ccccc3cc2OC)cc1	0	0	?	0	0	?	-	-
CCOC(=O)C1=C(C)N=c2s/c(=C/c3ccc(OCC(=O)O)cc3)c(=O)n2C1c1ccc(OC)cc1OC (stereo unspecified)	0	28.2µM	?	?	?	?	33.6	67.5	Pol kappa inh-2=29.9
Oc1ccc(-c2cn3c(n2)SCC3)cc1O	1.3µM	2.8µM	2.5µM	?	?	7.1µM	9.5	3.4
O=C(CCS(=O)(=O)c1ccccc1)Nc1ccc(-c2nc3ccccc3s2)c(O)c1	0	0	0	0	0	0	-	-
Cc1ccc(/C=C/C(=O)NCc2ccccn2)o1	18µM	3.2µM	16µM	?	0	45µM	19	27	Pol kappa inh-2=15
CC(=O)c1cccc(NC(=O)CSc2ccc(-c3ccco3)nn2)c1	50.1µM	?	22.4µM	0	0	?	?	?
O=C(CSc1nnc(SCc2ccccc2)s1)N/N=C/C=C\c1ccco1	7.1µM	20µM	?	0	?	28µM	42	43
O=c1cc(-c2ccc(O)cc2)oc2c(O)c(O)c(O)c(O)c12	2.2µM	1.6µM	10µM	4.5µM	20µM	10µM	7.5	5.4	TbPGK inh=0.92µM;Pol kappa inh-2=4.7
COc1cc2c(cc1OC)C(c1cc(-c3cc(Cl)ccc3Cl)oc1C)=NCC2	-	-	0	-	0	0	-	-
O=C(O)c1ccc(COc2ccc3ccccc3c2/C=C2/NC(=O)N(c3ccccc3)C2=O)cc1	0	0	0	0	0	0	-	-
Cn1cc(O)nc1NC(=O)Nc1cccc(Cl)c1	-	-	-	-	-	0[19.4 µM]	-	-
O=C(/C=C/c1ccccc1)NCCc1ccccc1	25µM	20µM	?	?	0	?	?	67	TbPGK inh=21µM
CCc1ccc2occ(CC(=O)Nc3ccc(OC)c(Cl)c3)c2c1	0	-	0	-	0	0	-	-
N#Cc1ccc(CN2CC3(CCN(C(=O)c4csnn4)CC3)C2)cc1	-	-	-	-	-	0	-	-
Cc1cccc(-c2nnn3c2nc(NCc2ccccc2)c2ccccc23)c1	?	0	0	0	0	0	-	-
Cc1cc(/C=C2\SC(=S)NC2=O)c(C)[nH]1	22µM	20µM	20µM	0	0	79µM	?	76
C/C(=N\Nc1cccc(C(F)(F)F)c1)c1ccc(O)cc1	0	0	0	0	0	0	-	-
O=Cc1cc2ccccc2cc1O	-	-	0	-	0	0	-	-
C[C@]12C[C@H](O)C3[C@@H](CCC4=CC(=O)CC[C@@]43C)[C@@H]1CC[C@@H]2C(=O)CO (stereo partly specified)	0	0	0	-	-	-	-	-
O=C(O)C1=C(C(=O)O)C2C=CC1C2	-	20µM	?	11.2µM	0	?	-	?	TbPGK inh=10.3µM;Pol kappa inh-2=23.8
Cc1ccccc1NC(=O)CN1C(=O)S/C(=C\c2ccc(-c3cc(C(=O)O)ccc3C)o2)C1=O	32µM	?	8.9µM	?	?	?	27	27	Pol kappa inh-2=8.4
CS(=O)(=O)N1CCN(c2ccc([N+](=O)[O-])c(NCc3ccc(Cl)cc3)c2)CC1	?	?	8.91µM	0	0	?	37.7	84.9
SMILES	POLB inh	Pol eta inh-1	Pol iota inh	PGK inhibitor	FEN1 inh	Pol kappa inh-1	POLI cherry-pick	Pol eta inh-2	others
Cc1cc(/C=N/O)c(C)n1-c1ccccc1	0	0	0	0	0	0	-	-
O=C1C(Cl)=C(Nc2ccccc2)C(=O)c2ccccc21	0	0	0	0	0	0	-	-
COc1ccc(-c2c(C#N)c(C)nc3c2C(=O)c2ccccc2-3)cc1	0	0	0	0	0	0	-	-
O=C(O)CSc1nc2ccc(NC(=O)COc3ccc(Cl)cc3)cc2s1	25µM	11µM	79µM	?	0	?	67	30
COCC(=O)OC1CCn2c1nc1c2C(=O)C(C)=C(NC(C)=O)C1=O (stereo unspecified)	-	4µM	4.5µM	0	0	0	17	30
CC(/C=N/n1c(-c2ccccc2)n[nH]c1=S)=C\c1ccco1	?	?	0	0	0	0	-	-
Cc1cc(C)nc(NC(=O)Cc2cccs2)n1	?	0	0	0	0	0	-	-
C=C1C[C@@]23C[C@]1(O)CC[C@@H]2[C@]12C=C[C@@H](O)[C@](C)(C(=O)O1)[C@H]2[C@H]3C(=O)O	-	-	-	-	-	0[12 µM]	-	-
Cc1ccc(-n2sc3ccccc3c2=O)cc1	0	0	0	0	0	0	-	-
Cn1c(=O)[nH]c2cc(-c3noc(-c4ccc(F)cc4)n3)ccc21	0	0	0	0	0	0	-	-
CN(C)c1ccc(CN(Cc2ccco2)C(=O)COc2ccc(F)cc2)cc1	0	-	0	-	0	0	-	-
COc1cc(/C=N/NC(=O)c2ccccc2O)ccc1OCC(=O)Nc1ccccc1	6.3µM	50µM	28µM	0	?	50µM	42	?	Pol kappa inh-2=17
O=C(N/C=C/c1ccco1)NCc1ccccc1	16µM	18µM	?	0	?	35µM	27	27
